Screen size: about 5,500 compounds; about 2,000 (36%) were called active. About 18% were inconclusive and are not listed. Rule as the data show it: active = normalized growth mostly below about 0.91 (no sharp cut-off); inconclusive = no clear call, values can overlap the other calls; inactive = mostly above about 0.92. Some of the results follow.
Assay: chemical genetic growth profiling, strain panel (AID 1159580);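 also: tested at 20 µM; growth read once vehicle control cultures reached saturation at 30 °C; 1 = growth at the plate median or of vehicle wells; lower values mean less growth of the strain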
Details: growth OD

Measured: normalized growth

COc1ccc([C@@H]2CC(=O)c3c(O)cc(O)cc3O2)cc1O
inactive: S. cerevisiae deletion strains, locus YJR043C, strain POL32, hits give low values 0.966 | S. cerevisiae deletion strains, locus YJR066W, strain TOR1, hits give low values 0.95 | S. cerevisiae deletion strains, locus YJR075W, strain HOC1, hits give low values 1.03 | S. cerevisiae deletion strains, locus YKL009W, strain mrt4, hits give low values 1.01 | S. cerevisiae deletion strains, locus YKL068W, hits give low values 0.998 | S. cerevisiae deletion strains, locus YKL085W, strain MDH1 (second series), hits give low values 0.99 | S. cerevisiae deletion strains, locus YKL085W, strain MDH1, hits give low values 0.99 | S. cerevisiae deletion strains, locus YKL160W, strain elf1, hits give low values 0.954 | S. cerevisiae deletion strains, locus YKR001C, strain vps1, hits give low values 1 | S. cerevisiae deletion strains, locus YKR026C, strain gcn3, hits give low values 0.982 | S. cerevisiae deletion strains, locus YKR091W, strain srl3, hits give low values 0.973 | S. cerevisiae deletion strains, locus YLL001W, strain dnm1, hits give low values 0.947 | S. cerevisiae deletion strains, locus YLL026W, hits give low values 0.993 | S. cerevisiae deletion strains, locus YLL041C, strain sdh2, hits give low values 0.982 | S. cerevisiae deletion strains, locus YLR027C, strain aat2, hits give low values 1 | S. cerevisiae deletion strains, locus YLR039C, strain RIC1, hits give low values 1.06 | S. cerevisiae deletion strains, locus YLR058C, strain SHM2, hits give low values 1.01 | S. cerevisiae deletion strains, locus YLR102C, strain apc9, hits give low values 1.01 | S. cerevisiae deletion strains, locus YLR113W, strain HOG1, hits give low values 1.02 | S. cerevisiae deletion strains, locus YLR221C, strain rsa3, hits give low values 0.959 | S. cerevisiae deletion strains, locus YLR258W, strain gsy2, hits give low values 0.977 | S. cerevisiae deletion strains, locus YLR262C, strain YPT6 (second series), hits give low values 0.972 | S. cerevisiae deletion strains, locus YLR262C, strain YPT6, hits give low values 1.03 | S. cerevisiae deletion strains, locus YLR268W, strain sec22, hits give low values 1.06 | S. cerevisiae deletion strains, locus YLR320W, strain mms22, hits give low values 0.93 | S. cerevisiae deletion strains, locus YLR330W, strain CHS5, hits give low values 1.01 | S. cerevisiae deletion strains, locus YLR342W, strain FKS1 (second series), hits give low values 0.979 | S. cerevisiae deletion strains, locus YLR342W, strain FKS1, hits give low values 0.976 | S. cerevisiae deletion strains, locus YLR357W, strain rsc2, hits give low values 0.953 | S. cerevisiae deletion strains, locus YLR370C, strain arc18, hits give low values 0.97 | S. cerevisiae deletion strains, locus YLR371W, strain rom2, hits give low values 1.01 | S. cerevisiae deletion strains, locus YLR384C, strain iki3, hits give low values 0.972 | S. cerevisiae deletion strains, locus YLR418C, strain cdc73, hits give low values 0.937 | S. cerevisiae deletion strains, locus YML016C, strain PPZ1, hits give low values 1 | S. cerevisiae deletion strains, locus YML032C, strain rad52, hits give low values 0.991 | S. cerevisiae deletion strains, locus YML120C, strain ndi1, hits give low values 0.974 | S. cerevisiae deletion strains, locus YML124C, strain tub3, hits give low values 1.01 | S. cerevisiae deletion strains, locus YMR058W, strain fet3, hits give low values 0.969 | S. cerevisiae deletion strains, locus YMR078C, strain ctf18, hits give low values 1.01 | S. cerevisiae deletion strains, locus YMR125W, strain sto1, hits give low values 0.96 | S. cerevisiae deletion strains, locus YMR129W, hits give low values 0.988 | S. cerevisiae deletion strains, locus YMR205C, strain PFK2, hits give low values 0.952 | S. cerevisiae deletion strains, locus YMR223W, strain ubp8, hits give low values 0.978 | S. cerevisiae deletion strains, locus YMR231W, strain pep5, hits give low values 0.98 | S. cerevisiae deletion strains, locus YMR263W, strain SAP30, hits give low values 1.03 | S. cerevisiae deletion strains, locus YMR307W, strain GAS1, hits give low values 0.952 | S. cerevisiae deletion strains, locus YNL067W, strain RPL9B, hits give low values 1.03 | S. cerevisiae deletion strains, locus YNL071W, strain lat1, hits give low values 0.979 | S. cerevisiae deletion strains, locus YNL183C, strain NPR1, hits give low values 0.944 | S. cerevisiae deletion strains, locus YNL209W, strain ssb2, hits give low values 0.986 | S. cerevisiae deletion strains, locus YNL233W, strain BNI4, hits give low values 1 | S. cerevisiae deletion strains, locus YNL248C, strain rpa49, hits give low values 0.97 | S. cerevisiae deletion strains, locus YNL250W, strain rad50, hits give low values 1.02 | S. cerevisiae deletion strains, locus YNL271C, strain bni1, hits give low values 1.01 | S. cerevisiae deletion strains, locus YNL298W, strain CLA4, hits give low values 1.02 | S. cerevisiae deletion strains, locus YNL307C, strain MCK1, hits give low values 1.01 | S. cerevisiae deletion strains, locus YNL322C, strain KRE1 (second series), hits give low values 0.987 | S. cerevisiae deletion strains, locus YNR049C, strain mso1, hits give low values 0.973 | S. cerevisiae deletion strains, locus YNR052C, strain pop2, hits give low values 1.02 | S. cerevisiae deletion strains, locus YOL012C, strain htz1 1.12 | S. cerevisiae deletion strains, locus YOL147C, strain pex11, hits give low values 0.998 | S. cerevisiae deletion strains, locus YOR001W, strain rrp6, hits give low values 0.988 | S. cerevisiae deletion strains, locus YOR061W, strain CKA2, hits give low values 1 | S. cerevisiae deletion strains, locus YOR069W, strain VPS5, hits give low values 1 | S. cerevisiae deletion strains, locus YOR070C, strain gyp1, hits give low values 0.975 | S. cerevisiae deletion strains, locus YOR080W, strain dia2, hits give low values 0.979 | S. cerevisiae deletion strains, locus YOR083W, strain WHI5, hits give low values 0.934 | S. cerevisiae deletion strains, locus YOR106W, strain vam3, hits give low values 0.946 | S. cerevisiae deletion strains, locus YOR136W, strain idh2, hits give low values 1.01 | S. cerevisiae deletion strains, locus YOR144C, strain elg1, hits give low values 0.999 | S. cerevisiae deletion strains, locus YOR184W, strain ser1, hits give low values 0.986 | S. cerevisiae deletion strains, locus YOR231W, strain MKK1, hits give low values 1.02 | S. cerevisiae deletion strains, locus YOR265W, strain rbl2, hits give low values 0.983 | S. cerevisiae deletion strains, locus YOR270C, strain vph1, hits give low values 0.933 | S. cerevisiae deletion strains, locus YOR290C, strain snf2, hits give low values 0.924 | S. cerevisiae deletion strains, locus YOR316C, strain cot1, hits give low values 1 | S. cerevisiae deletion strains, locus YPL051W, strain arl3, hits give low values 0.967 | S. cerevisiae deletion strains, locus YPL055C, strain LGE1, hits give low values 1.02 | S. cerevisiae deletion strains, locus YPL078C, strain atp4, hits give low values 0.952 | S. cerevisiae deletion strains, locus YPL106C, strain sse1, hits give low values 0.965 | S. cerevisiae deletion strains, locus YPL240C, strain hsp82, hits give low values 0.997 | S. cerevisiae deletion strains, locus YPL256C, strain CLN2, hits give low values 1.03 | S. cerevisiae deletion strains, locus YPR119W, strain clb2, hits give low values 1.01 | S. cerevisiae deletion strains, locus YPR141C, strain kar3, hits give low values 1.01 | S. cerevisiae deletion strains, locus YPR163C, strain tif3, hits give low values 1.01 | S. cerevisiae deletion strains, locus YPR167C, strain met16, hits give low values 1 | S. cerevisiae deletion strains, strain wtn01, hits give low values 1.03 | S. cerevisiae strains, strain wild type, hits give low values 1.01

Reference: PubChem BioAssay AID1159580 (chemical genetic matrix, 2015)
